Conditions in all cases: Compound concentration 20.0 uM
Test [1] addresses Tyrosine-protein kinase ABL1 (Homo sapiens) (UniProt P00519).
Test [2] has as its target Bromodomain-containing protein 4 (Homo sapiens) (UniProt O60885).
Test [3] has as its target Cyclin-dependent kinase 2 (Homo sapiens) (UniProt P24941).
Test [4] addresses Casein kinase I isoform delta (Homo sapiens) (UniProt P48730).
For test [5], the target named is Glycogen synthase kinase-3 beta (Homo sapiens) (UniProt P49841).
Test [6] has as its target Mitogen-activated protein kinase 1 (Homo sapiens) (UniProt P28482).
Test [7] concerns the target T1, Aurora kinase A (Homo sapiens) (UniProt O14965).
T1 sequence (whole entry): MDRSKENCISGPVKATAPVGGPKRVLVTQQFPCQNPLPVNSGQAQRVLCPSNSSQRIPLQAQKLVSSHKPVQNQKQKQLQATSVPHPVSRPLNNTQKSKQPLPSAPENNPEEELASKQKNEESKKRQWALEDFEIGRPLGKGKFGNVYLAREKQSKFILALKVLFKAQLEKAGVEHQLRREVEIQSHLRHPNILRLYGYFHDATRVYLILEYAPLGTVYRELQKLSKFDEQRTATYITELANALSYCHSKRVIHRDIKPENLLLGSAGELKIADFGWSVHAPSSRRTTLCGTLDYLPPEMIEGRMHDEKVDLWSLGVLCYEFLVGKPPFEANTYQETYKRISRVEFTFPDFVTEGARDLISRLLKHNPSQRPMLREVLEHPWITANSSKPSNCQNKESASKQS

The target in test [8] is T2, Transcription intermediary factor 1-alpha (Homo sapiens) (UniProt O15164).
T2 sequence (whole entry): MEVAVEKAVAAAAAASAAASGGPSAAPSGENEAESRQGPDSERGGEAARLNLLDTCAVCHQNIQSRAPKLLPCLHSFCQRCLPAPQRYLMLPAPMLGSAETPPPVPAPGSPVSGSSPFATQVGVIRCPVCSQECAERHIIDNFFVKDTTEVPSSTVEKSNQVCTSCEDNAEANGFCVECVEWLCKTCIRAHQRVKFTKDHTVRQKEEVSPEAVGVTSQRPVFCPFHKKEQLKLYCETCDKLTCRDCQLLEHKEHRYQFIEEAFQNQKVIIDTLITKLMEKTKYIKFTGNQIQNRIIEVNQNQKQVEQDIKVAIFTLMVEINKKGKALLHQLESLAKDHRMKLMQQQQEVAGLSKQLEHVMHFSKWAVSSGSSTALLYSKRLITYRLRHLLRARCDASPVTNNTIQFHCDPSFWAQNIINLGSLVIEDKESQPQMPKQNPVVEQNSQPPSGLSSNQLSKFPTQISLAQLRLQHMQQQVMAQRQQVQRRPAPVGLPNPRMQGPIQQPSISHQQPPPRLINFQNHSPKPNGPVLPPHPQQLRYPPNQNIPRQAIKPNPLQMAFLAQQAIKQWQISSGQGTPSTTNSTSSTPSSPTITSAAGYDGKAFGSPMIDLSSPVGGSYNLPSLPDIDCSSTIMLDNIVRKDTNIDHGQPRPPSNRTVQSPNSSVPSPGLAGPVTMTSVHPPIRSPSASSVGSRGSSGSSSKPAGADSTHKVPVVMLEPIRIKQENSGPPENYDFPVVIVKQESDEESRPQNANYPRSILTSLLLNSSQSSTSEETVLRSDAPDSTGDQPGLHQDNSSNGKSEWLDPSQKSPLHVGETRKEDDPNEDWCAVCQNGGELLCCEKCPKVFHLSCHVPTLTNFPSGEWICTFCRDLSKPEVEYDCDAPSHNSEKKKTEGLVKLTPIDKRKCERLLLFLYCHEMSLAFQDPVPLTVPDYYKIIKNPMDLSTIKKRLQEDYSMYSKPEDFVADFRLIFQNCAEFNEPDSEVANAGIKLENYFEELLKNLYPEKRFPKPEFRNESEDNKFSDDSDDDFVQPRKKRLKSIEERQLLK

As a reminder, the ΔTm is the change in melting temperature against a reference sample.

Each structure is given as a SMILES string. Residues, ends and D or L forms follow the SMILES beside them.

Chain of Tyrosine-protein kinase ABL1 (Homo sapiens) (P00519 whole entry): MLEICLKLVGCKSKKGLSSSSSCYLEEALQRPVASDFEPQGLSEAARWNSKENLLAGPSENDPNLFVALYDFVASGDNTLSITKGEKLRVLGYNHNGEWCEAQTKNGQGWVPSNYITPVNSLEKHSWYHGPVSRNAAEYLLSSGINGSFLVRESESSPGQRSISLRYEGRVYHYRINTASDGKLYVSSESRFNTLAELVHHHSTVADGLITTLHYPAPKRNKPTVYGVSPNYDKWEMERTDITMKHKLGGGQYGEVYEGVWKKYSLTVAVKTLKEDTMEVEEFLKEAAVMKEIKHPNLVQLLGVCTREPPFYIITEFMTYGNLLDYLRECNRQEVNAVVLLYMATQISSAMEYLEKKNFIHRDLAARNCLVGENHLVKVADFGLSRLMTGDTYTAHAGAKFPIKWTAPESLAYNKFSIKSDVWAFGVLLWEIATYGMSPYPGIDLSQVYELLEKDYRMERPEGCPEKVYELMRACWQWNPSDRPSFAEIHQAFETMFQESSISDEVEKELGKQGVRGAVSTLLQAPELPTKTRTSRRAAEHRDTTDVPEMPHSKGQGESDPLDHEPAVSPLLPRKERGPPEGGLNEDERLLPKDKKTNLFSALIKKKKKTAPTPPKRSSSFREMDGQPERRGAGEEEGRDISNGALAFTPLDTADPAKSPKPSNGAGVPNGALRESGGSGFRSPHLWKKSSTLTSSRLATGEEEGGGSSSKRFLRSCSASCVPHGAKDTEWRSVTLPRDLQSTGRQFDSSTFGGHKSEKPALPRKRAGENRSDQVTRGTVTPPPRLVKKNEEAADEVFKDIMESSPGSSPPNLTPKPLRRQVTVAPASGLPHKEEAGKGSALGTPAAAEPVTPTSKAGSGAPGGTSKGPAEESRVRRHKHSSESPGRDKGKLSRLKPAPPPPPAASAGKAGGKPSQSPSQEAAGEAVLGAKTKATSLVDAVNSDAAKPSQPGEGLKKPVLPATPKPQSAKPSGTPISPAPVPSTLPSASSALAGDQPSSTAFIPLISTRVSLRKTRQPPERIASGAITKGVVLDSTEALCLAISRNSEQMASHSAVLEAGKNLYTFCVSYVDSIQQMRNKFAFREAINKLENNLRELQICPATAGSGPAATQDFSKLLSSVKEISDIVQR
Chain of Mitogen-activated protein kinase 1 (Homo sapiens) (P28482 whole entry): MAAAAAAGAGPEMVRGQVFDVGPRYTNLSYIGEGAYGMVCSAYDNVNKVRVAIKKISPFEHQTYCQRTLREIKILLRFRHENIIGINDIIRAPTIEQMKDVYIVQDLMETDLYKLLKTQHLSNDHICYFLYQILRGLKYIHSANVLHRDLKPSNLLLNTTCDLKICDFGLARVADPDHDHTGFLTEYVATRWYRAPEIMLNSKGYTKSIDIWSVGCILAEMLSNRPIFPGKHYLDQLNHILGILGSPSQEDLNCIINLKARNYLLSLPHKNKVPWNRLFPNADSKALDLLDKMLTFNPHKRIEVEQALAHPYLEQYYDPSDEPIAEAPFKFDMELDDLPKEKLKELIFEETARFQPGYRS
Chain of Casein kinase I isoform delta (Homo sapiens) (P48730 whole entry, looked up, canonical isoform): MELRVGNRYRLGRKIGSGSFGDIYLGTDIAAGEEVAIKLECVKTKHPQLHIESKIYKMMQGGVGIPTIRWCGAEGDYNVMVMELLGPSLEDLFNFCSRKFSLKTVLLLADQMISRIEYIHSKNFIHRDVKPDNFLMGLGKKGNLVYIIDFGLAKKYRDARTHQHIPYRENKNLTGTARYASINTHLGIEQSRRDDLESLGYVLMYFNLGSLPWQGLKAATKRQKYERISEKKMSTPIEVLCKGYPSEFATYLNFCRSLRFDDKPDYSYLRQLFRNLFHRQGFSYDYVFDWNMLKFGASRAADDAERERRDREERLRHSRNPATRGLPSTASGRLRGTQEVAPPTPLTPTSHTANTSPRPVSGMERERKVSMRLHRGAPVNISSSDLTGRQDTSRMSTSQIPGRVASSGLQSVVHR
Chain of Glycogen synthase kinase-3 beta (Homo sapiens) (P49841 whole entry, looked up): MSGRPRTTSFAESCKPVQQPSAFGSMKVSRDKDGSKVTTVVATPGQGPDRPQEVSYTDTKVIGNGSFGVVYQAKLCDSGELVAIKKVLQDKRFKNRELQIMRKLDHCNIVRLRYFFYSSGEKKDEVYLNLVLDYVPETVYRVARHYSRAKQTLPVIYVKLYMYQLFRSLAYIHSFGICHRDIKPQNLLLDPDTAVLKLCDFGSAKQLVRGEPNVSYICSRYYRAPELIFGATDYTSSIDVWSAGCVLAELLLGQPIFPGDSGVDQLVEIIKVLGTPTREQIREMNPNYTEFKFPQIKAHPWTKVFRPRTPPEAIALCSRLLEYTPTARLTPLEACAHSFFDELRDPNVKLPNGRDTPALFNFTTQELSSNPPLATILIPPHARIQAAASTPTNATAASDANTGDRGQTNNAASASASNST

Take `O=C(CCl)Nc1ccc(S(=O)(=O)c2ccc(NC(=O)CCl)cc2)cc1`: the shift in melting temperature (ΔTm) in test [1] is 1.36 °C; in test [2] it was -1.5 °C; in test [3] it was 0 °C; in test [4] it was 0.55 °C; in test [5], 0.48 °C; in test [6], -1.61 °C. Besides, the ΔTm in test [7] was -0.12 °C; in test [8] it was 0.36 °C.
Turning to `CC(C)[C@H](NC(=O)OCc1ccccc1)C(=O)NC(CC(=O)O)C(=O)CF` (stereo partly drawn), the ΔTm in test [1] is -0.18 °C; in test [2] it was -3.41 °C; in test [3], -0.73 °C; in test [4] it was 0.1 °C; in test [5], 0.35 °C; in test [6], -0.08 °C. Moreover, the ΔTm in test [7] is -2.03 °C; in test [8], -1.64 °C.
Take `O=C(O)C1=CCCN(CCON=C(c2ccccc2)c2ccccc2)C1`: the ΔTm in test [1] is 0.08 °C; in test [2], -0.61 °C; in test [3], 0.73 °C; in test [4], -0.14 °C; in test [5], 0 °C; in test [6], 0.02 °C. Moreover, the ΔTm in test [7] was -1.31 °C; in test [8], 1.41 °C.
As to `CNCCN(C)Cc1cn[nH]c1-c1ccc(OC2CC(OCCC3CCOCC3)C2)cc1` (stereo not drawn), the shift in melting temperature (ΔTm) in test [1] was 0.66 °C; in test [2], -1.82 °C; in test [3] it was 0.43 °C; in test [4] it was 0.19 °C; in test [5], -0.94 °C; in test [6], 0.05 °C. The shift in melting temperature (ΔTm) in test [7] was -0.58 °C; in test [8] it was -1.33 °C.
`CCC[C@H]1CNCc2c1[nH]c(=O)c(C#N)c2N1CCC2(CC1)CC2`: the ΔTm in test [1] was 0.01 °C; in test [2], -1.65 °C; in test [3] it was -0.06 °C; in test [4], 0.15 °C; in test [5], -0.31 °C; in test [6], -0.08 °C. Moreover, the results for the ΔTm in test [7] and in test [8] were -0.93 °C and -1.34 °C, respectively.
Turning to `CC(C)(C)OC(=O)NCCCCCN(CCc1ccccc1)C(=O)n1cc(-c2ccc(OC(F)(F)F)cc2)nn1`, the thermal shift (ΔTm) in test [1] is -0.13 °C; in test [2] it was -3.63 °C; in test [3] it was 0.01 °C; in test [4], -1.51 °C; in test [5], -2.3 °C; in test [6] it was 0.71 °C. Moreover, the ΔTm is -2.16 °C in test [7] and 0.4 °C in test [8].
`O=C(CCCCCCC(=O)Nc1ccc([C@H]2O[C@@H](CSc3nc(-c4ccccc4)c(-c4ccccc4)o3)C[C@@H](c3ccc(CO)cc3)O2)cc1)NO`: the ΔTm in test [1] was -3.66 °C; in test [2] it was -1.65 °C; in test [3], -1.26 °C; in test [4] it was 0 °C; in test [5] it was 2.86 °C; in test [6], -12.5 °C. Besides, the ΔTm in test [7] came out at 2.82 °C; in test [8], 3.56 °C.
Take `CS(=O)(=O)N1CCN(C(=O)c2cnc3ccc(F)cc3c2-c2ccc(C3(C#N)CC3)cc2)CC1`: the ΔTm turned out to be 0.07 °C in test [1]; 1.15 °C in test [2]; 0.13 °C in test [3]; 0.11 °C in test [4]; 3.18 °C in test [5]; 0.08 °C in test [6]. The ΔTm in test [7] was -1.44 °C; in test [8], 0.3 °C.
Regarding `Cc1noc2c1-c1ccccc1C(c1ccc(Cl)cc1)=N[C@H]2CC(N)=O`, the ΔTm in test [1] is 0.53 °C; in test [2] it was 8.17 °C; in test [3], 0.94 °C; in test [4] it was 0.05 °C; in test [5], -0.25 °C; in test [6] it was 0.12 °C. Further, the ΔTm in test [7] is -2.42 °C; in test [8] it was -0.29 °C.
As for `CNC(=O)O[C@H]1COc2ccc(N3CCN(C4COC4)CC3)cc2[C@@H]1NC(=O)c1ccc(F)cc1`, the ΔTm was 0.28 °C in test [1]; -1.16 °C in test [2]; -0.66 °C in test [3]; 0.03 °C in test [4]; -0.56 °C in test [5]; -1.19 °C in test [6]. Moreover, the shift in melting temperature (ΔTm) in test [7] was -1.61 °C; in test [8], -0.51 °C.
As to `CC(=O)N[C@@H](CC(C)C)C(=O)N[C@@H](CCC(=O)O)C(=O)N[C@H](C(=O)N[C@H](C=O)CC(=O)O)C(C)C` (Ac-LEVD-aldehyde), the ΔTm is 0.2 °C in test [1]; -2.55 °C in test [2]; -0.57 °C in test [3]; 0.25 °C in test [4]; -2.05 °C in test [5]; -0.12 °C in test [6]. For the same molecule, the ΔTm in test [7] was -1.87 °C; in test [8] it was -2.52 °C.
